ALR H2O2 inh – inhibitors of human sulfhydryl oxidase ALR | P55789 | purified ALR, DTT oxidation, H2O2 HRP-luminol luminescence | 290,000 compounds, 3.8% hits | inhibition, % (concentration not given with the values);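 active means mean replicate inhibition above about 79%, with every replicate also reaching it, limit read from the data; inconclusive means only one of the two criteria met; inactive means mean below limit and not every replicate reaching it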
HDAC3 inhib – blocks human histone deacetylase 3 | O15379 | recombinant HDAC3, fluorogenic peptide/trypsin coupled, fluorescence | inhibition, % at 8.3 µM | 320,000 compounds, 0.15% hits | AID 2718; in the data active means inhibition above about 26%, passing the limit was not always enough; inconclusive means no clear call, values can overlap the other calls
Rce1 inhib – yeast Ras-converting enzyme inhibition. Q03530. yeast membranes, quenched prenylated peptide cleavage fluorescence. calls only. 290,000 compounds, 0.27% hits. AID 2563;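 active means fall in fluorescence gain of 50% or more versus controls, with final raw signal at or below 3038400; inconclusive means same 50% fall but final raw signal above 3038400; inactive means fall in fluorescence gain under 50%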;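 further: plate controls were neutral control wells for no effect and wells lacking membranes for full effect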
GRK2 inh – inhibitors of human GRK2 displacing RNA aptamer | P25098 | bead flow cytometry, FAM-aptamer displacement from GRK2 | inhibition of aptamer binding, % at 10 µM | 330,000 compounds, 0.59% hits | AID 488847;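 active means inhibition of aptamer binding above 40%, roughly 3 SD of noise, on plates passing a quality check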;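 further: median bead fluorescence of bound FAM aptamer so fluorescent compounds give negative values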
Target sequence (P25098 whole entry, looked up): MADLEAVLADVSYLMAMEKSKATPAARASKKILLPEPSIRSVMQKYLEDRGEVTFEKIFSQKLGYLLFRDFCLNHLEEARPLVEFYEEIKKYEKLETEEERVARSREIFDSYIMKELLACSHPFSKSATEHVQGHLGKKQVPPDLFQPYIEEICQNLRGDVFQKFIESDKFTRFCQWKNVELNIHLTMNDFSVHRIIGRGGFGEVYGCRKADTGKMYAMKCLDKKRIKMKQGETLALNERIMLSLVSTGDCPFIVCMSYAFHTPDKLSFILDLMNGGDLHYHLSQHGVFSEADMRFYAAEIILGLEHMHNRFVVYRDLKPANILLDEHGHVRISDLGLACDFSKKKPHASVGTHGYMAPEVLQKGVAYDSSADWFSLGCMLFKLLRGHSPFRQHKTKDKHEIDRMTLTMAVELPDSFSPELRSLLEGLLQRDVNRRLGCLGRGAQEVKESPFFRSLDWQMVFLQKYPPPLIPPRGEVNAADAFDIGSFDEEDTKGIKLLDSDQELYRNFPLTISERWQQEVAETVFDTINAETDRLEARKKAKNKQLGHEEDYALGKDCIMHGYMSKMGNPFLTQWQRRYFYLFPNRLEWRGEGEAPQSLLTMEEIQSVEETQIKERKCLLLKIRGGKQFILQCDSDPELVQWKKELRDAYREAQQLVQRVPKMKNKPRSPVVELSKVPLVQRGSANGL
Rtt109 HAT inh – blocks Candida albicans Rtt109/Vps75 acetyltransferase activity. 330,000 compounds, 0.16% hits. purified Rtt109/Vps75, ThioGlo CoA-SH fluorescence, 4 h. inhibition, % at 34.9 µM. AID 540336;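 active means inhibition of at least 50% in every replicate; inconclusive means best replicate reaches 50% inhibition but some replicates fall short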
Efflux pump inh – inhibitors of Candida antifungal efflux pumps expressed in yeast. inhibition, % at 10 µM. S. cerevisiae Candida pump triplex, Nile Red efflux. 330,000 compounds, 0.44% hits;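 active means plate passing quality check with inhibition over a set limit, or well fluorescence over plate mean plus 4 SD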;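 further: Nile Red retained in pooled yeast measured as flow cytometry median fluorescence; 0% = buffer negative control and 100% = Enniatin B positive control; higher means more Nile Red kept so more efflux inhibition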
Starred values were filed as active, the others as inactive; i = inactive; ? = inconclusive; . = no result given; + = active, no number. An excerpt weighted towards active compounds, which were near 4.5% of everything screened.

SMILES | ALR H2O2 inh | HDAC3 inhib | Rce1 inhib | GRK2 inh | Rtt109 HAT inh | Efflux pump inh
CC1CCCCC1N(C)C1CCN(C(=O)CNC(=O)/C=C/c2cccc(Cl)c2)CC1 (stereo not drawn) | -5.8 | -0.2 | i | 0.0 | 51.3* | 0.3
C=CCN(C(=O)C1CC(=O)N(C2CCCC2)C1)c1nc(-c2ccc(S(C)(=O)=O)cc2)cs1 (stereo not drawn) | . | -6.2 | . | 0.0 | -1.7 | 0.0
CC(=O)c1cc2c(cc1F)C(C)(C)CCC2(C)C | . | . | . | . | 1.5 | .
Cc1cc(NC(=O)CSc2ccc3ccccc3c2)no1 | 98.8* | 4.1 | i | 3.0 | 4.3 | -0.2
O=[N+]([O-])c1cc([N+](=O)[O-])c2nonc2c1Nc1ccc(O)cc1 | 99.2* | 7.8 | i | 0.0 | 4.8 | 0.1
O=C(CSc1nccn(-c2cccc(F)c2)c1=O)Nc1ccc(Cl)cc1F | 99.0* | 8.7 | . | 0.0 | -2.9 | -0.3
S=c1nc(-c2ccccc2Br)[nH][nH]1 | 98.5* | -2.4 | i | 0.0 | 10.3 | -0.1
CCOC(=O)C1CCCN(Cc2nc(CC3CC3)no2)C1 (stereo not drawn) | -1.7 | -4.4 | i | 3.0 | -0.7 | 0.1
O=C(CSc1cn[nH]n1)Nc1ccccc1C(=O)O | -0.5 | 2.0 | i | 0.0 | -5.6 | 0.1
COc1ccc(C2c3[nH]c4ccccc4c3C[C@H]3C(=O)N(C4CCN(Cc5ccccc5)CC4)CC(=O)N23)cc1OC (stereo partly drawn) | -17.4 | 4.4 | i | 0.0 | 0.7 | 0.2
Cc1ccc([C@H]2C(C(=O)O)=CC[C@@H](c3ccc4c(c3)OCO4)N2S(=O)(=O)c2ccc(C)cc2)cc1 | . | . | . | 3.0 | 5.6 | 0.0
N#Cc1cc(Cl)c(NCC2CCCO2)cc1C#N (stereo not drawn) | -2.0 | 0.5 | . | 0.0 | 2.8 | 0.3
O=C(c1cccc2ccccc12)N1CCN=C1SCc1ccc([N+](=O)[O-])cc1 | 98.5* | 11.1 | i | 2.0 | 4.4 | 0.3
Cc1cc(C)nc(N/N=C/c2ccc(N3CCOCC3)cc2)n1 | 97.3* | -3.0 | i | 1.0 | -3.9 | 0.3
Nc1cc(OC(=O)c2ccc(F)cc2)nn1S(=O)(=O)c1ccccc1 | 0.2 | 58.7* | i | 2.0 | -6.5 | 0.0
Cc1ccc(Nc2nc(/N=C/N(C)C)n[nH]2)cc1C | 97.6* | -4.7 | i | 0.0 | -0.6 | 0.0
Cc1ccsc1/C=N/NC(=O)c1nnn(-c2nonc2N)c1C(C)C | -3.4 | 1.9 | + | 4.0 | -0.3 | 0.0
COc1cccc(-c2ccc(-c3noc(-c4ccccc4F)n3)c(OC)n2)c1 | -2.2 | -16.3 | + | 1.0 | -1.2 | 0.1
O=c1[nH][nH]c(=O)c(Cl)c1Cl | . | . | . | . | 1.4 | .
N#CC1=C(N)NC(SCC(=O)Nc2ccc(Br)cc2)=C(C#N)C12CCCCC2 | 97.4* | 18.0 | i | 0.0 | 1.3 | 0.1
CCOC(=O)Nc1ccc2c(c1)ncn2C1CCCCC1 | 83.6* | 5.2 | i | 6.0 | 21.2 | 0.1
COc1ccc(C(=O)CSc2cc(C)nc3nc(C)nn23)cc1OC | 98.4* | 4.6 | i | 0.0 | -8.3 | 0.1
Cc1csc(NC(=O)CSc2nc3ccccc3s2)n1 | 97.5* | 0.8 | i | 2.0 | 13.0 | -0.1
CCS(=O)(=O)c1ccc2oc(Nc3ccc(OC)cc3)nc2c1 | 22.7 | -2.1 | i | 0.0 | -9.4 | 0.2
Cc1ccc2nc(-c3cccnc3)c(Nc3ccccc3C)n2c1 | 81.6* | -2.5 | i | 4.0 | -4.6 | 0.7
SMILES | ALR H2O2 inh | HDAC3 inhib | Rce1 inhib | GRK2 inh | Rtt109 HAT inh | Efflux pump inh
COc1ccc(C(=O)NC(=S)N2CCN(c3ccccc3O)CC2)cc1 | 98.6* | -0.1 | . | 0.0 | 11.0 | 0.3
O=C(NCC1CCCO1)C1CCCN(S(=O)(=O)c2cc(Cl)ccc2Cl)C1 (stereo not drawn) | 21.7 | -8.0 | i | 0.0 | -2.8 | 0.1
COc1ccc(-c2cnc(SCC(=O)Nc3cc(C)on3)n2Cc2ccco2)cc1 | -3.1 | 8.6 | i | 2.0 | 10.8 | 0.3
O=C(Cc1cccs1)N/N=C\c1ccc(O)cc1 | 98.1* | 1.0 | i | 5.0 | 9.1 | 0.0
O=C(CSC1=NC2(CCCCCC2)N=C1c1ccccc1)Nc1ccc2c(c1)OCCO2 | 98.1* | 13.2 | i | 1.0 | -12.1 | -0.2
Cc1cc(C)nc(Nc2ccc(N3CCCC3)cc2)n1 | 33.7 | 7.3 | i | 2.0 | 17.6 | -0.1
Cc1noc(NS(=O)(=O)c2ccc(N/C=C/C(=O)c3cccnc3)cc2)c1C | 11.4 | . | i | 0.0 | 72.5* | 0.0

High-throughput results as filed in PubChem.
